The source made the active and inactive calls. Rule for the calls: active = hit-call score of the fitted dose curve at least 0.9, where 1 is the maximum; inactive = score below 0.9.
Columns and labels:
Details in all cases: mRNA level, 48 h; actives raise or lower the signal
CYP2C9 (gene 1559) = experiment: LTEA_HepaRG_CYP2C9: Life Technologies and Expression Analysis (LTEA) Assay for CYP2C9 using HepaRG (AID 2283484)
Procedure, shortened: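 Differentiated human HepaRG cells in serum-free induction medium were exposed 48 h to chemicals in 8-point half-log series from 100 uM (0.5% DMSO), in duplicate. CYP2C9 mRNA was measured by qRT-PCR, normalized to ACTB/GAPDH/POLR2A, with bidirectional fitting versus DMSO.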

CYP2E1 (gene 1571) = experiment: LTEA_HepaRG_CYP2E1: Life Technologies and Expression Analysis (LTEA) Assay for CYP2E1 using HepaRG (AID 2283485)
Procedure, shortened: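 HepaRG cells, plated 48 h, then exposed 48 h in serum-free induction medium to eight half-log concentrations from 100 uM in 0.5% DMSO, duplicate. CYP2E1 mRNA by qRT-PCR, normalized to ACTB/GAPDH/POLR2A; bidirectional fit versus DMSO.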

CYP4A11 (gene 1579) = experiment: LTEA_HepaRG_CYP4A11: Life Technologies and Expression Analysis (LTEA) Assay for CYP4A11 using HepaRG (AID 2283486)
Procedure, shortened: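 Readout is CYP4A11 transcript level by qRT-PCR, normalized to three housekeeping genes and fitted bidirectionally against 0.5% DMSO. Human HepaRG cells were treated 48 h, in duplicate, with an 8-point half-log series topping at 100 uM.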

[1] = read-out: Cytochrome P450 3A4 (Homo sapiens) (UniProt P08684); experiment: LTEA_HepaRG_CYP3A4: Life Technologies and Expression Analysis (LTEA) Assay for CYP3A4 using HepaRG (AID 2283487)
Procedure, shortened: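 HepaRG, 48 h exposure, 8-pt CRC from 100 uM (half-log), 0.5% DMSO, duplicates; serum-free induction medium. Readout: CYP3A4 mRNA, qRT-PCR, ACTB/GAPDH/POLR2A normalization. Bidirectional fit vs DMSO.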

[2] = read-out: DNA damage-inducible transcript 3 (DDIT3), DDIT3 (gene 1649); experiment: LTEA_HepaRG_DDIT3: Life Technologies and Expression Analysis (LTEA) Assay for DNA damage-inducible transcript 3 (DDIT3) using HepaRG (AID 2283488)
Procedure, shortened: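 HepaRG cells, 48 h after plating, exposed 48 h in serum-free induction medium to 8 half-log concentrations up to 100 uM in 0.5% DMSO, in duplicate. DDIT3 mRNA measured by TaqMan qRT-PCR, normalized to ACTB, GAPDH and POLR2A. Fitted bidirectionally against DMSO.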

[3] = read-out: Pro-epidermal growth factor (Homo sapiens) (UniProt P01133); experiment: LTEA_HepaRG_EGF: Life Technologies and Expression Analysis (LTEA) Assay for Epidermal growth factor (EGF) using HepaRG (AID 2283489)
Procedure, shortened: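 EGF transcript measured by Fluidigm TaqMan qRT-PCR with three housekeeping genes for normalization, 48 h after dosing HepaRG cultures in duplicate (top 100 uM, half-log steps, 0.5% DMSO vehicle). Gain or loss relative to DMSO fitted.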

[4] = read-out: Early growth response protein 1 (EGR1) transcription factor, EGR1 (gene 1958); experiment: LTEA_HepaRG_EGR1: Life Technologies and Expression Analysis (LTEA) Assay for Early growth response protein 1 (EGR1) transcription factor using HepaRG (AID 2283490)
Procedure, shortened: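 Differentiated HepaRG cells in serum-free induction medium exposed 48 hours, duplicate, to 8 half-log concentrations up to 100 uM in 0.5% DMSO. EGR1 mRNA measured by TaqMan qRT-PCR, normalized to ACTB, GAPDH, POLR2A; bidirectional fit versus DMSO.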

[5] = read-out: Ezrin (EZR), EZR (gene 7430); experiment: LTEA_HepaRG_EZR: Life Technologies and Expression Analysis (LTEA) Assay for Ezrin (EZR) using HepaRG (AID 2283491)
Procedure, shortened: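 Read-out is EZR transcript level by qRT-PCR, normalized to three housekeeping genes and fitted bidirectionally against the DMSO control. Human HepaRG cells received test chemicals for 48 h at eight half-log concentrations up to 100 uM in 0.5% DMSO.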

[6] = read-out: Cytochrome P450 3A7 (Homo sapiens) (UniProt P24462); experiment: LTEA_HepaRG_CYP3A7: Life Technologies and Expression Analysis (LTEA) Assay for CYP3A7 using HepaRG (AID 2283492)
Procedure, shortened: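 CYP3A7 transcript measured by qRT-PCR (ACTB, GAPDH, POLR2A normalization) after 48 h chemical exposure of HepaRG cells in duplicate. Eight half-log concentrations, maximum 100 uM, 0.5% DMSO vehicle; bidirectional curve fitting against DMSO baseline.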

CYP3A5 (gene 1577) = experiment: LTEA_HepaRG_CYP3A5: Life Technologies and Expression Analysis (LTEA) Assay for CYP3A5 using HepaRG (AID 2283493)
Procedure, shortened: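 HepaRG cells, plated 48 h then in serum-free induction medium, dosed in duplicate for 48 h with eight half-log concentrations up to 100 uM in 0.5% DMSO. Gene mRNA by Fluidigm TaqMan qRT-PCR, normalized to ACTB, GAPDH, POLR2A.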

[7] = read-out: Fatty Acid-Binding Protein 1 (FABP1), FABP1 (gene 2168); experiment: LTEA_HepaRG_FABP1: Life Technologies and Expression Analysis (LTEA) Assay for Fatty Acid-Binding Protein 1 (FABP1) using HepaRG (AID 2283494)
Procedure, shortened: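 Differentiated human HepaRG cells exposed 48 h in serum-free induction medium to eight half-log concentrations up to 100 uM (0.5% DMSO), duplicate. FABP1 mRNA by qRT-PCR, normalised to ACTB, GAPDH, POLR2A; bidirectional fitting against DMSO.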

[8] = read-out: Cytochrome P450 4A22 (Homo sapiens) (UniProt Q5TCH4); experiment: LTEA_HepaRG_CYP4A22: Life Technologies and Expression Analysis (LTEA) Assay for Cytochrome P450 4A22 (CYP4A22) using HepaRG (AID 2283495)
Procedure, shortened: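 Gene expression measured by qRT-PCR against three housekeeping genes (ACTB, GAPDH, POLR2A), with gain or loss fitted relative to 0.5% DMSO vehicle. HepaRG cultures received 48 h chemical treatment, top concentration 100 uM, half-log steps, duplicate wells.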

[9] = read-out: Cytochrome P450 7A1 (Homo sapiens) (UniProt P22680); experiment: LTEA_HepaRG_CYP7A1: Life Technologies and Expression Analysis (LTEA) Assay for Cytochrome P450 7A1 (CYP7A1) using HepaRG (AID 2283496)
Procedure, shortened: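 HepaRG cells plated 48 h, then switched to serum-free induction medium and exposed in duplicate for 48 h to 8-point half-log series from 100 uM in 0.5% DMSO. CYP7A1 mRNA by qRT-PCR (TaqMan), normalized to ACTB/GAPDH/POLR2A; bidirectional fit versus DMSO.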

[10] = read-out: Glutathione S-Transferase (GSTA2), GSTA2 (gene 2939); experiment: LTEA_HepaRG_GSTA2: Life Technologies and Expression Analysis (LTEA) Assay for Glutathione S-Transferase (GSTA2) using HepaRG (AID 2283497)
Procedure, shortened: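 Differentiated human HepaRG cells were exposed in duplicate for 48 h in serum-free induction medium, 8 points from 100 uM top in half-log steps, 0.5% DMSO. GSTA2 mRNA was measured by TaqMan qRT-PCR, normalized to ACTB, GAPDH and POLR2A; bidirectional fit versus DMSO.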

[11] = read-out: Glutamate-cysteine ligase catalytic (GCLC), GCLC (gene 2729); experiment: LTEA_HepaRG_GCLC: Life Technologies and Expression Analysis (LTEA) Assay for Glutamate-cysteine ligase catalytic (GCLC) using HepaRG (AID 2283498)
Procedure, shortened: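 Differentiated HepaRG cells exposed 48 h in serum-free induction medium, eight-point half-log series topping at 100 uM in 0.5% DMSO, duplicates. GCLC mRNA by qRT-PCR normalized to ACTB, GAPDH and POLR2A, fitted bidirectionally versus DMSO.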

[12] = read-out: growth arrest and DNA damage 45 (GADD45G), GADD45G (gene 10912); experiment: LTEA_HepaRG_GADD45G: Life Technologies and Expression Analysis (LTEA) Assay for growth arrest and DNA damage 45 (GADD45G) using HepaRG (AID 2283499)
Procedure, shortened: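 GADD45G transcript level by qRT-PCR (housekeeping-normalized: ACTB, GAPDH, POLR2A) after 48 h chemical treatment of a single HepaRG lot in serum-free induction medium; eight-point half-log series up to 100 uM in 0.5% DMSO, duplicates, up- or down-regulation scored.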

[13] = read-out: Glutamate-cysteine ligase regulatory (GCLM), GCLM (gene 2730); experiment: LTEA_HepaRG_GCLM: Life Technologies and Expression Analysis (LTEA) Assay for Glutamate-cysteine ligase regulatory (GCLM) using HepaRG (AID 2283500)
Procedure, shortened: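 Differentiated HepaRG cells exposed 48 h in serum-free induction medium to eight half-log concentrations up to 100 uM (0.5% DMSO). GCLM mRNA by TaqMan qRT-PCR, normalized to ACTB, GAPDH and POLR2A; bidirectional fit versus DMSO.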

[14] = read-out: Glutathione S-transferase M3 (GSTM3), GSTM3 (gene 2947); experiment: LTEA_HepaRG_GSTM3: Life Technologies and Expression Analysis (LTEA) Assay for Glutathione S-transferase M3 (GSTM3) using HepaRG (AID 2283501)
Procedure, shortened: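 GSTM3 transcript levels came from Fluidigm TaqMan qRT-PCR normalized to three housekeeping genes, fitted in both directions against DMSO. HepaRG cultures received chemicals for 48 h in serum-free induction medium (0.5% DMSO), 8 half-log concentrations up to 100 uM, duplicate.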

[15] = read-out: Heat shock 70 kDa protein 1 (HSPA1A), gene 3303; experiment: LTEA_HepaRG_HSPA1A: Life Technologies and Expression Analysis (LTEA) Assay for Heat shock 70 kDa protein 1 (HSPA1A) using HepaRG (AID 2283502)
Procedure, shortened: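 Human HepaRG cells in serum-free induction medium were exposed in duplicate for 48 h to 8 half-log concentrations, highest 100 uM, in 0.5% DMSO. HSPA1A mRNA read by TaqMan qRT-PCR, normalized to ACTB, GAPDH, POLR2A, fitted bidirectionally against DMSO.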

[16] = read-out: Hypoxia-inducible factor 1-alpha (Homo sapiens) (UniProt Q16665); experiment: LTEA_HepaRG_HIF1A: Life Technologies and Expression Analysis (LTEA) Assay for Hypoxia-inducible factor 1 (HIF1A) Trancription factor using HepaRG (AID 2283503)
Procedure, shortened: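 Differentiated HepaRG cells in serum-free induction medium exposed 48 h, in duplicate, to 8-point half-log series from 100 uM in 0.5% DMSO. HIF1A mRNA measured by TaqMan qRT-PCR, normalized to ACTB/GAPDH/POLR2A, fitted bidirectionally versus DMSO.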

Measured: AC50

Cytochrome P450 3A7 (Homo sapiens), sequence (P24462 whole entry, looked up): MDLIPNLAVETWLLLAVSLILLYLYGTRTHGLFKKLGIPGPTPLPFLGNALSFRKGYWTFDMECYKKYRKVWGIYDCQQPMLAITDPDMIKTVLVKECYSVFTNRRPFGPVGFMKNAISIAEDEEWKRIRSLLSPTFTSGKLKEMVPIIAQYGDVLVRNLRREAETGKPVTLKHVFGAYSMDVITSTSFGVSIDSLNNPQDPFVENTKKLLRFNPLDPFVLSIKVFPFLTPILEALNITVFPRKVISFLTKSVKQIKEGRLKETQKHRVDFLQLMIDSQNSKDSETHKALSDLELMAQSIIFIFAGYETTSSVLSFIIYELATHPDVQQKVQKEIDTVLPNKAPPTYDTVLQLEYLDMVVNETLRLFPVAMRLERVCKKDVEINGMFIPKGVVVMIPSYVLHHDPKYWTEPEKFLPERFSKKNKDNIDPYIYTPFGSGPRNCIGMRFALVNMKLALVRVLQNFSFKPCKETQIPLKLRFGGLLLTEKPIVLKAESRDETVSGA
Hypoxia-inducible factor 1-alpha (Homo sapiens), sequence (Q16665 whole entry, looked up): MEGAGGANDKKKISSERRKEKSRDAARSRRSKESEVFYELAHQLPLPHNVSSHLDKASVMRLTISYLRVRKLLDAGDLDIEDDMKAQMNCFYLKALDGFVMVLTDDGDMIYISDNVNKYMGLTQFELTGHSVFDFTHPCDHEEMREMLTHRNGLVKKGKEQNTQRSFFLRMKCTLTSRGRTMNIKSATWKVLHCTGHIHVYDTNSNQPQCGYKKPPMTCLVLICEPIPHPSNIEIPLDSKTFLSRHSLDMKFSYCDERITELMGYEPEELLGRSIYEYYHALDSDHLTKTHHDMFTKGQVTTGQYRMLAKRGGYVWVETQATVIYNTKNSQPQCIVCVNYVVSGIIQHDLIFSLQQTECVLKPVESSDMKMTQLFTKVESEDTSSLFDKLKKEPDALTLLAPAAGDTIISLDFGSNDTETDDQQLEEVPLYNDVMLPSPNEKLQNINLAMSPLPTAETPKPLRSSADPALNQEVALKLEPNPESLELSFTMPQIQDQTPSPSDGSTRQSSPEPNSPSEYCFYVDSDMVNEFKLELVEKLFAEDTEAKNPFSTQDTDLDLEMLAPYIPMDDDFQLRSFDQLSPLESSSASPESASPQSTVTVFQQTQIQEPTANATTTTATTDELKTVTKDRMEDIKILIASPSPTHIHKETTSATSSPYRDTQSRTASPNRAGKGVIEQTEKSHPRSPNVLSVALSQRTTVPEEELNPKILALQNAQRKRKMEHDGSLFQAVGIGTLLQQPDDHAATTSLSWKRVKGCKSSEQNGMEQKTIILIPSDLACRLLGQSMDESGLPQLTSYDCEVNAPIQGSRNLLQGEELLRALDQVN
Cytochrome P450 3A4 (Homo sapiens), sequence (P08684 whole entry, looked up): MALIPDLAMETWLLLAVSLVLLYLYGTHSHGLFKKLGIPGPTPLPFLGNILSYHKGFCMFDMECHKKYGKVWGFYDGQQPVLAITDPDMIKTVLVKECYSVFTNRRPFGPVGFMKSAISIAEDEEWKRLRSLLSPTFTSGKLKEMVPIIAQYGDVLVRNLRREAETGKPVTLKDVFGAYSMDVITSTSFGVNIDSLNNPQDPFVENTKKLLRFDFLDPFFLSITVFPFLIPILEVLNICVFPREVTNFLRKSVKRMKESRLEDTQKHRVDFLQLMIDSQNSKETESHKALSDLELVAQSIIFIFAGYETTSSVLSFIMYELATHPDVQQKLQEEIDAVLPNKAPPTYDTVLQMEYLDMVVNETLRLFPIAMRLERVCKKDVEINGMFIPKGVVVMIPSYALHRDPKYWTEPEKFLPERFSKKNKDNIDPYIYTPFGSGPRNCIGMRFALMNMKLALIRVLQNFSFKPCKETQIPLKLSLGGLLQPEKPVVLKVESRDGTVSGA

Nc1nc2ncc(CNc3ccc(C(=O)N[C@@H](CCC(=O)O)C(=O)O)cc3)nc2c(=O)[nH]1
not listed: [16]
inactive: all other assays above

CC(C)CCCCCCCOC(=O)CCCCC(=O)OCCCCCCCC(C)C
inactive: all assays above

C1=CCCC=CCCC=CCC1
inactive: all assays above

COC(=O)CC(=O)OC
active: CYP2E1 (gene 1571) 33 µM | [1] 2.53 µM | [6] 3.64 µM | [7] 50 µM | [9] 50 µM
inactive: all other assays above

O=c1[nH]c2ccc(S(=O)CCN3CCC(Cc4ccc(F)cc4)CC3)cc2o1 (centres undefined)
active: CYP2C9 (gene 1559) 71.1 µM | CYP2E1 (gene 1571) 50 µM | CYP4A11 (gene 1579) 82.6 µM | [1] 12.5 µM | [2] 50 µM | [3] 30.7 µM | [4] 50 µM | [6] 90.1 µM | [7] 80.3 µM | [8] 80 µM | [9] 72.5 µM | [10] 87.5 µM | [12] 71.6 µM | [13] 50 µM | [15] 50 µM
inactive: [5] | CYP3A5 (gene 1577) | [11] | [14] | [16]

CCOCCO
inactive: all assays above

O=P(OC(CCl)CCl)(OC(CCl)CCl)OC(CCl)CCl
inactive: CYP3A5 (gene 1577) | [14] | [15] | [16]
active: CYP2C9 (gene 1559) 76.3 µM | CYP2E1 (gene 1571) 56 µM | CYP4A11 (gene 1579) 67.8 µM | [1] 88.5 µM | [2] 79.1 µM | [3] 88.8 µM | [4] 91.6 µM | [5] 89.1 µM | [6] 9.92 µM | [7] 72.9 µM | [8] 79 µM | [9] 76.9 µM | [10] 75.6 µM | [11] 89.5 µM | [12] 94.3 µM | [13] 83.9 µM

— PubChem BioAssay (EPA / NIEHS)
